# Screening data as filed in PubChem BioAssay.
# NS1 inh: qHTS Assay for Inhibitors of Influenza NS1 Protein Function; Potency, µM (titrated, usually from 46.1 µM), for the others: at the top dose activity, positive = more growth; hit rate 0.4% among 270,000; AID 2326, 2010; also: potency is read from the fitted curve at half-maximal effect; actives are rising curves; nearly all actives have a fitted effect of over 50% in size
#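 Compounds were scored for reversing the slow growth caused by influenza A NS1 in S. cerevisiae, measured by optical density at 600 nm. Assay medium contained 2% galactose at pH 6.0; NS1-free yeast of the same strain were the positive control.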
# SARS PLpro yeast: qHTS of Yeast-based Assay for SARS-CoV PLP; S. cerevisiae expressing SARS-CoV PLpro, growth rescue; Potency, µM (doses to about 32.9 µM), without a hit: top-dose activity, positive = growth rescue, hits mostly activators; hit rate 0.19% among 330,000; AID 485353, 2010; also: potency is read from the fitted curve at half-maximal effect; 0% is about no effect; nearly all actives have a fitted effect of over 55% in size
# AMA1-RON2 inh: qHTS for Inhibitors of AMA1-RON; Towards Development of Antimalarial Drug Lead: Primary Screen. hit rate 0.2% among 360,000. AID 720542, 2013. AlphaScreen AMA1-biotinylated RON2 peptide binding. Potency, µM (highest dose often 58.2 µM), for inactives: at the highest dose activity change, negative = inhibition, most hits filed as inhibitors; active = well fitted inhibition curve with a large enough effect; inconclusive = small, poorly fitted or top-dose-only effect; inactive = no such curve, though single readings can be large or run the other way;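 also: potency is read from the fitted curve at half-maximal effect; 0% = vehicle wells and -100% = peptide control; nearly all actives have a fitted effect of over 45% in size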
#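 AMA1 (3D7) with his tag at 25 nM final met compounds first, then biotinylated RON2 peptide at 25 nM; detection used donor plus acceptor beads, 10 µg/mL apiece, read by AlphaScreen after 30 min at room temperature.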
# Flu NS1 inh: Assay for Inhibitors of Influenza NS1 Protein Function: Hit Validation. shares compounds with NS1 inh. AID 492980, 2010. 1,400 tested, under 10 active. influenza NS1 function cell assay, 15-point titration. activity change, negative = inhibition, % at 32.9 µM; also: 0% is about no effect
# Flu PR8 replic: Assay for Inhibitors of Influenza NS1 Protein Function: Influenza virus replication assay in MDCK cells infected with virus A/PR/8/34; shares compounds with NS1 inh; MDCK infected influenza A/PR/8/34, virus titer TCID50; active compounds read low; virus titer (log TCID50), log10 TCID50 at 5 µM; hit rate 30% among 95; call rule not given here
# * = called active by the depositor; ? = inconclusive; nt = no result given; ! = repeats disagree; [ ] = remark or other dose. This is a sample that favours compounds with a hit; in the whole collection about 0.65% have one here. Unless noted, calls follow the shape of the full dose curve.
SMILES,NS1 inh,SARS PLpro yeast,AMA1-RON2 inh,Flu NS1 inh,others
c1ccc(-n2cnc3cc(NCc4ccncc4)ccc32)cc1,?,1.5%,-5.4%,-11.1,
COc1ccccc1C(=O)NC(=O)COC(=O)c1ccc(Br)o1,nt,-1.2%,3.0%,nt,
Cc1csc(SCC(=O)Nc2nccs2)n1,nt,3.7%,-0.5%,nt,
COc1ccc(S(=O)(=O)N2CCC(C(=O)N[C@@H](C)C(=O)NC3CCCC3)CC2)cc1,-0.1%,2.3%,-13.8%,nt,
COc1ccc(NC(=O)CC2SC(=O)NC2=O)cc1 (configuration not stated),nt,-1.3%,41.4%,nt,
CC(O)(c1cccc(F)c1)c1nc(-c2ccc(Cl)cc2)cs1 (configuration not stated),nt,nt,-1.9%,nt,
CCOc1ccc(S(=O)(=O)NC2CCCC2)cc1,-18.9%,25.4%,14.7%,nt,
Cc1ccc(S(=O)(=O)/N=C(/NC(=S)Nc2ccccc2)c2ccccc2)cc1,-1.3%,17.6%,16.0%,nt,
COc1cc2nc(SCC(=O)NCCc3ccccc3)n(Cc3ccco3)c(=O)c2cc1OC,2.51µM*,-1.4%,17.3%,-2.6,
Cc1cccc(NC(=O)C2CCCN(C(=O)Nc3ccc(F)cc3)C2)c1 (configuration not stated),-3.8%,-6.0%,1.8%,nt,
CC(OC(=O)c1cccc(-n2cnnn2)c1)C(=O)NCc1ccccc1 (configuration not stated),nt,2.7%,-4.6%,nt,
CCOC(=O)c1cc2c(ccn2C)n1Cc1cc(C)ccc1C,9.3%,-22.8%,?,nt,
CCN(CC)c1ccc(/C=N/NC(=O)c2ccco2)c(O)c1,-81.0%,-6.7%,99.8%,nt,
Cc1ccc(S(=O)(=O)Nc2ccc(-c3nc4ccc(C)cc4s3)cc2)cc1,19.2%,-3.8%,-5.1%,nt,
CCCCCCN1C[C@@H](n2cc(COC(=O)c3ccccc3)nn2)[C@H](O)C[C@@H]1c1ccccc1,nt,nt,-19.8%,nt,
CCOC(=O)N1CCN(S(=O)(=O)N2CCCC(C(=O)NCc3ccc(F)cc3)C2)CC1 (configuration not stated),?,14.9%,-14.9%,nt,
CC(C)=CCC/C(C)=C/CNC(=O)C[C@H]1C[C@H](C(=O)N(C(C)C)C(C)C)[C@@]2(C)c3[nH]c4cc(CCC(=O)N(C)C)ccc4c3CCN2C1=O,nt,-1.3%,-24.6%,nt,
O=C(NN1C(=O)/C(=C/C=C/c2ccccc2)SC1=S)c1ccncc1,nt,5.4%,3.2%,nt,
COC(=O)C1=C(C)NC2=C(C(=O)CCC2)C1c1cn(Cc2ccc(Cl)cc2Cl)nc1-c1ccccc1 (configuration not stated),12.6µM*,5.2%,-29.7%,12.9,
CCCCN(C)CCNC(=O)Cn1c(=O)sc2ccccc21,0.0%,4.1%,-5.6%,nt,
Cc1[nH]n(-c2ncc(-c3ccccc3)s2)c(=O)c1C(c1ccc(Br)cc1)C(C#N)C#N (configuration not stated),4.47µM*,-4.2%,25.9%,-21.0,
Cc1ccc(C(=O)N/N=C/c2cc(C)n(-c3ccc(Br)cc3)c2C)cc1[N+](=O)[O-],10µM*,-4.0%,34.6%,-19.3,Flu PR8 replic=8.33
Cc1ccc(/C=N/N2CCN(c3ccccn3)CC2)cc1,nt,0.5%,?,nt,
COc1cc(CNC(=O)Nc2nnc([C@@H]3C[C@H](O)[C@@H](CO)O3)s2)cc(OC)c1OC,nt,nt,4.2%,nt,
COc1cccc(NC(=O)CSC2=C(C#N)C(c3ccco3)C3=C(CCCC3=O)N2)c1 (configuration not stated),-4.0%,-2.8%,-0.6%,nt,
SMILES,NS1 inh,SARS PLpro yeast,AMA1-RON2 inh,Flu NS1 inh,others
Cc1ccc(NC(=O)CC2SC(=O)NC2=O)cc1 (configuration not stated),6.31µM*,?,106.0%,-5.9,
CCOC(=O)c1ccc(NC(=O)C2COc3ccccc3O2)cc1 (configuration not stated),-51.0%,-8.8%,-11.2%,nt,
COc1cccc(CN2CCNC(=O)C2CC(=O)N(C)CC2CCOCC2)c1 (configuration not stated),8.6%,4.3%,22.2%,nt,
CCCn1c(SCC(=O)NNC(=O)c2ccccc2)nnc1-c1cccnc1,?,3.3%,11.2%,1.7,
CCNC(=S)NCc1ccc2[nH]c(C)cc2c1,11.2µM*,7.9%,-12.5%,20.2,
C/C=C\C=C/C(=O)Nc1cccc(C2=NOC3(C2)C[C@@H](C(N)=O)N(C(=O)c2ccccc2)C3)c1 (some centres not stated),1µM*,0.8%,nt,-11.5,
Cc1ccc(N2CC(C(=O)N3CCCCCC3)CC2=O)cc1 (configuration not stated),8.5%,1.0%,-12.2%,nt,
O=C(/C=C/c1ccccc1)Nn1cnnc1,2.2%,4.6%,-10.2%,nt,
Cc1onc(-c2ccccc2)c1C(=O)Nc1cccnc1,6.31µM*,4.6%,-5.1%,1.7,
Cc1[nH]n(C(N)=S)c(=O)c1C(c1ccccc1)C(C#N)C#N (configuration not stated),-40.8%,5.0%,18.3%,nt,
Cc1ccc(-c2noc(COC(=O)c3ccco3)n2)cc1,nt,2.7%,2.5%[11.6 µM],nt,
CC1=C(C(=O)N2CCOCC2)CC(CC(=O)NC2CC2)C(=O)N1Cc1ccc(F)cc1 (configuration not stated),nt,nt,2.2%,nt,
COC(=O)c1c(C)oc2ccc(N(C(=O)c3ccncc3)S(=O)(=O)c3ccc4ccccc4c3)cc12,11.2µM*,-5.3%,-7.4%,3.2,
N#CCC(=O)NN=C1CCCCCCCCCCC1,1.78µM*,6.4%,75.5%,4.0,
C/C=C\C(=O)Nc1cccc(C2=NOC3(C2)C[C@@H](C(N)=O)N(C(=O)c2ccccc2)C3)c1 (some centres not stated),-2.1%,5.3%,-11.6%,nt,
CCOC(=O)Cc1cc(=O)n(-c2nc3ccccc3s2)[nH]1,10µM*,-1.0%,-26.6%,0.4,
CCOC(=O)c1cnn2c(N)c(C#N)nnc12,5.01µM*,0.6%,20.2%,-14.8,
O=C(O)C1=CCNCC1,-3.1%,nt,3.5%,nt,
COc1cc(/C=C2\SC(=O)N(CCNC(=O)c3c(C)noc3C)C2=O)cc(OC)c1OC,nt,5.4%,10.1%,nt,
O=C(O)[C@@H]1[C@@H](C(=O)O)[C@@]23CCCC2=C2CC[C@@]3(C(=O)O)[C@@]3(C(=O)O)C[C@@]213,-5.8%,nt,nt,nt,
O=c1cc(O)c2sc(Nc3ccc(F)cc3)nc2[nH]1,12.6µM*,-4.1%,-3.4%,0.8,
Cc1cccc2cc(COC(=O)c3ccccc3)c(=O)[nH]c12,-1.2%,-6.8%,14.4%,nt,
CC(C)Cn1c(=O)c(C(=O)NCc2ccc3c(c2)OCO3)c(O)c2ccccc21,4.4%,11.2%,119.8%,nt,
CCN(CC)S(=O)(=O)c1cccc(C(=O)OCC(=O)Nc2ccc3c(c2)c2ccccc2n3CC)c1,15.3%,3.3%,-16.8%,nt,
CCCOC(c1ccccc1)(c1ccccc1)C(Oc1nc(C)cc(C)n1)C(=O)O (configuration not stated),?,-7.2%,-1.2%,nt,
